Experiment [1] has as its target PGR (gene 5241) (UniProt P06401). Briefly: TOX21_PR_BLA_Followup_Agonist_ratio: Tox21 HEK293 Progesterone Receptor (PR) Agonism Beta-lactamase Follow-Up Assay, Ratio (AID 2283933). Summed up:
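Ratio-based beta-lactamase reporter signal after 16 hr compound treatment of PR-UAS-bla HEK293T cells at 37C. Substrate loading lasted 2 hr at room temperature.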

For experiment [2] the target is unchanged. Kind of experiment: TOX21_PR_BLA_Followup_Antagonist_ratio: Tox21 HEK293 Progesterone Receptor (PR) Antagonism Beta-lactamase Follow-Up Assay, Ratio (AID 2283934).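 Further: PR-UAS-bla HEK293T cells stimulated with 1 nM R5020 agonist for 16 hr.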 The gist of the method:
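Measured in PR-UAS-bla HEK293T cells co-treated with compound and 1 nM promegestone for 16 hr; beta-lactamase ratio read after 2 h FRET substrate loading, with parallel CellTiter-Glo cytotoxicity.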

Experiment [3] can be described thus: TOX21_PR_BLA_Followup_Agonist_viability: Viability Assessment in the Tox21 HEK293 Progesterone Receptor (PR) Agonism Beta-lactamase Follow-Up Assay (AID 2283935).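 Further: signal loss means lower viability so actives are cytotoxic.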 Summed up:
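Viability is read as CellTiter-Glo luminescence, where loss of signal indicates cytotoxicity. The cells are PR-UAS-bla HEK293T given compounds for 16 hr at 37C and 5% CO2, in the same wells used for the bla readout.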

Experiment [4] is described as follows: TOX21_PR_BLA_Followup_Antagonist_viability: Viability Assessment in the Tox21 HEK293 Progesterone Receptor (PR) Antagonism Beta-lactamase Follow-Up Assay (AID 2283936).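 Further: cells exposed to compound with R5020 agonist for 16 h; hits lower the luminescence signal meaning cytotoxicity.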 The gist of the method:
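PR-UAS-bla HEK293T cells in medium with 2% charcoal-stripped FBS were treated with compounds plus R5020 for 16 hr at 37C. After the beta-lactamase read, CellTiter-Glo was added to the same wells and luminescence read after 30 min at room temperature.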

Experiment [5] addresses PGR (gene 5241) (UniProt P06401). Kind of experiment: TOX21_PR_LUC_Followup_Agonist: Tox21 HEK293 Progesterone Receptor (PR) Agonism Luciferase Follow-Up Assay (AID 2283937; active means hit-call score of the fitted dose curve at least 0.9, where 1 is the maximum; inactive means score below 0.9). The gist of the method:
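In HEK293 cells stably expressing PR-A with a luciferase reporter, compounds were incubated 16 h at 37C, and induced luminescence was quantified with ONE-Glo, multiplexed with cell viability.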

Experiment [6] in a line: TOX21_PR_LUC_Followup_Antagonist_viability: Viability Assessment in the Tox21 HEK293 Progesterone Receptor (PR) Antagonism Luciferase Follow-Up Assay (AID 2283940). The gist of the method:
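Loss of CellTiter-Glo ATP signal indicates cytotoxicity in HEK293-PR-A-luc cells grown in 10% charcoal-stripped FBS medium, seeded 3,000 per well and incubated 16 h with compound at 37C.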

A short description of experiment [7]: TOX21_PR_LUC_Followup_Agonist_viability: Viability Assessment in the Tox21 HEK293 Progesterone Receptor (PR) Agonism Luciferase Follow-Up Assay (AID 2283941).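 Further: loss of signal means cytotoxicity so actives lower viability.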 Summed up:
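Seeding: HEK293-PR-A-luc, 3,000 cells/well, 5 h at 37C. Treatment: compound in DMSO, 16 h, 37C. Read: CellTiter-Glo ATP luminescence, signal loss taken as lower viability.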

The target in experiment [8] is Nucleoli Translocation, AR (gene 367) (UniProt P10275). Kind of experiment: UPITT_HCI_U2OS_AR_TIF2_Nucleoli_Antagonist: University of Pittsburgh U2OS Androgen Receptor-Transcriptional Intermediary Factor 2 (AR-TIF2) Antagonism High Content Imaging Assay for Nucleoli Translocation (AID 2283997). The gist of the method: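 Compounds are added at 20 uM final concentration in 0.2% DMSO to U2OS cells carrying AR-RFP and TIF2-GFP fusions. Nucleolar AR-RFP fluorescence is then quantified by automated imaging. Antagonism is fitted positively against DHT baseline.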

The target is the same in experiment [9]. Kind of experiment: UPITT_HCI_U2OS_AR_TIF2_Nucleoli_Agonist: University of Pittsburgh U2OS Androgen Receptor-Transcriptional Intermediary Factor 2 (AR-TIF2) Agonism High Content Imaging Assay for Nucleoli Translocation (AID 2283998). Summed up: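 Cells express human AR fused to red fluorescent protein and TIF2 fused to GFP. Red fluorescence in the nucleolar region was quantified by high-content imaging and fitted as gain-of-signal against a DMSO baseline. Compounds were tested at 0.195 to 50 uM final (0.5% DMSO).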

The target of experiment [10] is Ratio of Nucleoli Translocation and Cytoplasm, AR (gene 367) (UniProt P10275). Kind of experiment: UPITT_HCI_U2OS_AR_TIF2_Nucleoli_Cytoplasm_Ratio_Antagonist: University of Pittsburgh U2OS Androgen Receptor-Transcriptional Intermediary Factor 2 (AR-TIF2) Antagonism High Content Imaging Assay for Ratio of Nucleoli Translocation and Cytoplasm (AID 2283999).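 Further: antagonists lower the DHT-driven ratio of nucleolar to cytoplasmic red signal.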 The gist of the method: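 This antagonist-mode endpoint tracks AR-RFP localisation, the nucleolus-to-cytoplasm intensity ratio, in TIF2-GFP-coexpressing U2OS cells. DMSO stays at or below 0.5%; testing spans 20 uM single-dose and 0.195–50 uM series, with DHT setting the activity baseline.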

Experiment [11] has the same target. Kind of experiment: UPITT_HCI_U2OS_AR_TIF2_Nucleoli_Cytoplasm_Ratio_Agonist: University of Pittsburgh U2OS Androgen Receptor-Transcriptional Intermediary Factor 2 (AR-TIF2) Agonism High Content Imaging Assay for Ratio of Nucleoli Translocation and Cytoplasm (AID 2284000).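 Further: hits raise the red nucleolar to cytoplasm ratio above vehicle.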 Summed up: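 Human osteosarcoma U2OS line, AR-RFP plus TIF2-GFP; compounds 0.195–50 uM final, 0.5% DMSO. Readout: nucleolar/cytoplasmic RFP ratio by HCI, positive direction vs DMSO baseline.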

A short description of experiment [12]: CCTE_Shafer_MEA_acute_spike_number: CCTE's Neural Acute Assay for Total Number of Spikes, Shafer Lab (AID 2284008; active means hit-call score of the fitted dose curve at least 0.9, where 1 is the maximum; inactive means score below 0.9;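 on AC50: curve fitted for decrease in spike count so AC50 reflects inhibitors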). Summed up:
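Primary rat cortical neurons on 16-electrode MEA wells; on DIV 13 or 15, 40-min baseline then 40-min recording with compound (0.03-40 uM) at 37 C. Spikes detected at 8x rms noise; percent change versus baseline, DMSO as negative control.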

Experiment [13] is described as follows: CCTE_Shafer_MEA_acute_firing_rate_mean: CCTE's Neural Acute Assay for Mean Firing Rate, Shafer Lab (AID 2284009; active means hit-call score of the fitted dose curve at least 0.9, where 1 is the maximum; inactive means score below 0.9;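 further: analyzed for loss of signal so actives lower firing rate relative to DMSO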). The gist of the method: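 Rat cortical neuron cultures matured to DIV 13 or 15, equilibrated 20 min at 37 C, then recorded 40 min for baseline. Compound (0.03-40 uM) added and a further 40 min recorded; percent change in mean firing rate calculated per well.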

The nature of experiment [14]: CCTE_Shafer_MEA_acute_burst_number: CCTE's Neural Acute Assay for Single-Electrode Bursts, Shafer Lab (AID 2284013; active means hit-call score of the fitted dose curve at least 0.9, where 1 is the maximum; inactive means score below 0.9). The gist of the method: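 Percent change in single-electrode burst number per well, from 40-min recordings taken before and after adding compound (0.03-40 uM) to primary rat cortical neurons on MEA plates at DIV 13 or 15, 37 C.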
Experiment [15] can be described thus: CCTE_Shafer_MEA_acute_burst_duration_mean: CCTE's Neural Acute Assay for Mean Burst Duration, Shafer Lab (AID 2284014; active means hit-call score of the fitted dose curve at least 0.9, where 1 is the maximum; inactive means score below 0.9;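 further: hits are decreases in mean burst duration relative to DMSO controls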). The gist of the method:
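Rat cortical cultures, DIV 13/15; 40 min baseline, then 40 min with compound (0.03-40 uM), 37 C. Spikes: 300-5000 Hz band-pass, 8x rms threshold. Read-out: % change in mean single-electrode burst duration, DMSO-referenced, loss direction.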

Experiment [16] in a line: CCTE_Mundy_HCI_hN2_NOG_NeuronCount: CCTE's Neurite Outgrowth Assay in human hN2 cells for Neuron Count, Mundy Lab (AID 2284221). Summed up: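 Read-out is the number of betaIII-tubulin-positive neurons imaged by automated high-content analysis, with DMSO as negative control.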
The nature of experiment [17]: CCTE_Mundy_HCI_hN2_NOG_NeuriteCount: CCTE's Neurite Outgrowth Assay in human hN2 cells for Neurite Count, Mundy Lab (AID 2284219). Summed up:
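In this morphology assay, hNP1-derived neurons received test chemical 2 h post-plating and were fixed two days later in warm paraformaldehyde/sucrose containing Hoechst 33342. Neurites, labelled by rabbit anti-βIII-tubulin (1:800) and Alexa Fluor-488 (1:500), were counted automatically.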

Experiment [18] is described as follows: CCTE_Mundy_HCI_hN2_NOG_NeuriteLength: CCTE's Neurite Outgrowth Assay in human hN2 cells for Neurite Length, Mundy Lab (AID 2284220). Summed up:
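Read-out is neurite length from high-content imaging of βIII-tubulin/Alexa Fluor-488-labelled neurons, referenced to DMSO controls.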

This note sets out measurements from PubChem BioAssay (EPA / NIEHS).

Records with an inconclusive call do not appear. The source made the active and inactive calls. How the source made its calls, unless noted: active means hit-call score of the fitted dose curve at least 0.9, where 1 is the maximum; inconclusive means response in the unintended direction; inactive means score below 0.9.

PGR (gene 5241), sequence (P06401 whole entry, looked up): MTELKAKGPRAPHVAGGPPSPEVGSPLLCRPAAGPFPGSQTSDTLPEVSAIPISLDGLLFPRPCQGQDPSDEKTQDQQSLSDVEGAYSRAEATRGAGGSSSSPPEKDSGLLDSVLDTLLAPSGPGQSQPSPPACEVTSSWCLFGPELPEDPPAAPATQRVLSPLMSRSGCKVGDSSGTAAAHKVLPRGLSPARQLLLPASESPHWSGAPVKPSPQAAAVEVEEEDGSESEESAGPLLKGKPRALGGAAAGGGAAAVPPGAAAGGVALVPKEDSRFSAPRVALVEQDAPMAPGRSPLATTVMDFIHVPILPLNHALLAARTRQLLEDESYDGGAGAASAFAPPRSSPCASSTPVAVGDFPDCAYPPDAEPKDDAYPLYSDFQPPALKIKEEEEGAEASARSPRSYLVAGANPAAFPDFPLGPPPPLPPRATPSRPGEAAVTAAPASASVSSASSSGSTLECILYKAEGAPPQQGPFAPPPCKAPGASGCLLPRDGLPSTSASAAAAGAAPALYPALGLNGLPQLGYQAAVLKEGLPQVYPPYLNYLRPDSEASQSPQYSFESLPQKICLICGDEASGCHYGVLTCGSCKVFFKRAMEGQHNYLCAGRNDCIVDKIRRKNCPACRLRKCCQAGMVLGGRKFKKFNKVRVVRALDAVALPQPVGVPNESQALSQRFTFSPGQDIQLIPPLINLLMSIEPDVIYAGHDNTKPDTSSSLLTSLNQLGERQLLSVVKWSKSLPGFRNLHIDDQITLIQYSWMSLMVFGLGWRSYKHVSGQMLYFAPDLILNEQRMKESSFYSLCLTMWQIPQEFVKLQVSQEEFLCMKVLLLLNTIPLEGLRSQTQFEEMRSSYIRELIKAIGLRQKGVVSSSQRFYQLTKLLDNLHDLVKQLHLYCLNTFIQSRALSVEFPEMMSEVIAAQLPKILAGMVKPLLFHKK
Nucleoli Translocation, AR (gene 367), sequence (P10275 whole entry, looked up, the tested form may be a part): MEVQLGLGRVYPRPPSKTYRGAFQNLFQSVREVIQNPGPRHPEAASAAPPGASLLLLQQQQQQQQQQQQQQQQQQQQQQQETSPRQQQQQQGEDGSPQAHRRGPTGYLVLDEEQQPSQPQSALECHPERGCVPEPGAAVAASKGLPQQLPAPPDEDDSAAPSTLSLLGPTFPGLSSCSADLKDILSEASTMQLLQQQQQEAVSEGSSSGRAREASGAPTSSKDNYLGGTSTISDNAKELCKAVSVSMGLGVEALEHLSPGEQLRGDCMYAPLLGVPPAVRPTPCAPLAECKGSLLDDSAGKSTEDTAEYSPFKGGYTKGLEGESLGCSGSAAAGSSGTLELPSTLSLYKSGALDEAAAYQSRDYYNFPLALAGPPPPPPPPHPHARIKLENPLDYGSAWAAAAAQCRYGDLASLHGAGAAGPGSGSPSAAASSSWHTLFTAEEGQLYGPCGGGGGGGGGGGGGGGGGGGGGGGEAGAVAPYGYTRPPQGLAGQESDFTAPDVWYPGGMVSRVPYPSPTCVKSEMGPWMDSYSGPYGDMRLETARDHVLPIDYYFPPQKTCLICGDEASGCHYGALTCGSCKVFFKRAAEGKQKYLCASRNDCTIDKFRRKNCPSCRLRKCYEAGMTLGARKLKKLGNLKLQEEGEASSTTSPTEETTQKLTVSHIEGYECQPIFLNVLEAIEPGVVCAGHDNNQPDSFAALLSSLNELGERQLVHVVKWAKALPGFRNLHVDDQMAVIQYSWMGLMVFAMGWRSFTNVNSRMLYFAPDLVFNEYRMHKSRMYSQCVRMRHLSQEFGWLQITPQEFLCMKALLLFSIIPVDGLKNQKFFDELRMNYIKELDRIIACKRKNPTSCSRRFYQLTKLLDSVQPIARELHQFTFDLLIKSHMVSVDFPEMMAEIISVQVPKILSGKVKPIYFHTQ
Ratio of Nucleoli Translocation and Cytoplasm, AR (gene 367), sequence (P10275 whole entry, looked up): as the sequence (P10275 whole entry, looked up, the tested form may be a part) above

On to `O=C(CBr)Nc1ccc(Cl)cc1C(=O)c1ccccc1F`, for which the outcome in experiment [1], in [2], in experiment [3], in experiment [4], in experiment [5] and in experiment [6] was inactive. Moreover, the outcome in experiment [7] was inactive.
Regarding `ClC1=C(Cl)[C@]2(Cl)[C@H]3[C@H]([C@H](Cl)C(Cl)[C@@H]3Cl)[C@@]1(Cl)C2(Cl)Cl` (some centres undefined), the compound was classed as inactive in experiment [8], in experiment [9], in [10] and in experiment [11].
The term AC50 denotes the concentration at which the activity in the assay is half-maximal. On to `C[C@]12CC[C@H]3[C@@H](CCC4=CC(=O)CC[C@@H]43)[C@@H]1CC[C@@H]2OC(=O)CCc1ccco1`, for which the AC50 in experiment [1] is 2.16 µM (active); in experiment [5], 0.0275 µM (active). In addition, the result in experiment [2], in experiment [3] and in [4] was inactive.
Consider `CCC(=O)O[C@@H]1C=C2CCC3C(CCC4(C)C3CC[C@@H]4OC(=O)CC)C2CC1` (some centres undefined), for which the values for the AC50 in experiment [1] and in experiment [5] were 4.48 µM (active) and 0.165 µM (active), respectively. Moreover, the result in experiment [2], in experiment [3] and in experiment [7] was inactive.
On to `C[C@]12CC[C@H]3[C@@H](CCC4=CC(=O)CC[C@@H]43)[C@@H]1CC[C@@H]2OC(=O)CCC1CCCCC1`, for which the AC50 in experiment [1] was 2.39 µM (active); in [5], 0.0731 µM (active). Besides, the result in [2], in experiment [3], in experiment [4], in experiment [6] and in experiment [7] was inactive.
Take `CP(=O)(O)CC[C@H](N)C(=O)O`: the compound was called inactive in [12], in experiment [13], in [14] and in experiment [15].
`CP(=O)(O)CCC(N)C(=O)O` (centres undefined): the result in experiment [12], in [13] and in experiment [14] was inactive. In addition, in experiment [15], the AC50 was 35 µM (active).
For `C#CCN(C)[C@H](C)Cc1ccccc1`, the outcome in experiment [12], in experiment [13] and in experiment [14] was inactive. The AC50 in experiment [15] is 8.86 µM (active).
As to `C[C@H](N)Cc1ccccc1`, in experiment [16], the compound was classed as inactive.
For `O=C(O)CNCP(=O)(O)O`, the outcome in experiment [12], in experiment [13], in experiment [14], in [15], in experiment [17] and in [18] was inactive.
Consider `O.O.O.O.O.[Cd+2].[Cd+2].[Cl-].[Cl-].[Cl-].[Cl-]`, for which the AC50 in [17] was 30 µM (active); in [18] it was 31.6 µM (active); in experiment [16] it was 14.1 µM (active).
Take `[CH3][Sn]([CH3])[CH3]`: the call in experiment [17] and in experiment [16] was inactive.
Take `CC1(C)[C@@H](C=C(Cl)Cl)[C@@H]1C(=O)O[C@@H](C#N)c1ccc(F)c(Oc2ccccc2)c1`: the AC50 in [12] was 2.96 µM (active); in experiment [13] it was 2.97 µM (active). Moreover, the compound was classed as inactive in experiment [14] and in experiment [15].
Regarding `CC(=O)[O-].CC(=O)[O-].O.O.O.[Pb+2]`, the concentration at half-maximal activity (AC50) was 2.19 µM (active) in experiment [17], 2.07 µM (active) in [18] and 12 µM (active) in experiment [16].
Regarding `O=[As]O`, the figures for the AC50 in experiment [17], in [18] and in [16] were 6.15 µM (active), 5.09 µM (active) and 4.47 µM (active), respectively.
Take `C=CCN1CC[C@]23c4c5ccc(O)c4O[C@H]2C(=O)CC[C@@]3(O)[C@H]1C5`: the call in [17] and in [18] was inactive.
